Source: PubChem BioAssay (NCATS)
Results filed as inconclusive are left out. Entries that show only a call come without a potency. Unmarked numbers belong to inactive results. Active and inactive are the calls of the source. The call rests on the fitted dose curve; in most records, active means well fitted cell-killing curve with a large enough effect; inconclusive means small, poorly fitted or top-dose-only effect, or effect the other way; inactive means flat fitted curve, though single readings scatter.

Key:
Experiment in all cases: Primary qHTS to identify gynecologic anti-cancer compounds using libraries of approved drugs and bioactive compounds (AID 1345084); further: nearly all actives have a fitted effect of over 55% in size
C33A = settings: Gynecologic cancer cell panel viability, ATPlite luminescence, 48 h; series mostly up to 57.5 µM
In short: (§1)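 Five-concentration response, 48 h; readout is ATP-driven luciferase luminescence.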

CAOV3 = settings: Gynecologic cancer cell panel viability, ATPlite luminescence, 48 h; series mostly up to 57.5 µM
In short: as §1

CASKI = settings: Gynecologic cancer cell panel viability, ATPlite luminescence, 48 h; series mostly up to 57.5 µM
In short: as §1

Es-2 = settings: Gynecologic cancer cell panel viability, ATPlite luminescence, 48 h; series mostly up to 57.5 µM
In short: as §1

OV90 = settings: Gynecologic cancer cell panel viability, ATPlite luminescence, 48 h; series mostly up to 57.5 µM
In short: as §1

Tov-21-G = settings: Gynecologic cancer cell panel viability, ATPlite luminescence, 48 h; series mostly up to 57.5 µM
In short: as §1

Tov112D = settings: Gynecologic cancer cell panel viability, ATPlite luminescence, 48 h; series mostly up to 57.5 µM
In short: as §1

HeLa = settings: Gynecologic cancer cell panel viability, ATPlite luminescence, 48 h; series mostly up to 57.5 µM
In short: as §1

Hek293T = settings: Gynecologic cancer cell panel viability, ATPlite luminescence, 48 h, control line for the selectivity index; series mostly up to 57.5 µM
In short: as §1

JEG-3 = settings: Gynecologic cancer cell panel viability, ATPlite luminescence, 48 h; series mostly up to 57.5 µM
In short: as §1

PA-1 = settings: Gynecologic cancer cell panel viability, ATPlite luminescence, 48 h; series mostly up to 57.5 µM
In short: as §1

SKOV3 = settings: Gynecologic cancer cell panel viability, ATPlite luminescence, 48 h; series mostly up to 57.5 µM
In short: as §1
Potency means the concentration at half of the fitted maximal effect.

SMILES: CC[C@@H](C)[C@@H]1OC2(C=C[C@H]1C)C[C@@H]1C[C@H](C/C=C(\C)[C@H](O[C@H]3C[C@H](OC)[C@H](O[C@H]4C[C@H](OC)[C@H](NC(C)=O)[C@H](C)O4)[C@H](C)O3)[C@H](C)/C=C/C=C3\CO[C@H]4[C@H](O)C(C)=C[C@@H](C(=O)O1)[C@@]34O)O2 (stereo partly specified)
- Potency (C33A): inactive
- Potency (CAOV3): inactive
- Potency (CASKI): inactive
- Potency (Es-2): inactive
- Potency (OV90): inactive
- Potency (Tov-21-G): inactive
- Potency (Tov112D): inactive

SMILES: C=C1C(=O)OC2CC(C)=C(C(C)CCCOC(C)=O)C(OC(=O)CC(C)CC)C12 (stereo unspecified)
- Potency (C33A): inactive
- Potency (CAOV3): inactive
- Potency (CASKI): inactive
- Potency (HeLa): inactive
- Potency (OV90): inactive
- Potency (Tov112D): inactive

SMILES: C=C1C(=O)O[C@@H]2C[C@H](C)[C@@H]3CC(=O)[C@H](O)[C@@]3(C)C[C@H]12
- Potency (C33A): inactive
- Potency (CAOV3): inactive
- Potency (CASKI): inactive
- Potency (HeLa): inactive
- Potency (Hek293T): inactive
- Potency (JEG-3): inactive
- Potency (OV90): inactive
- Potency (PA-1): 25100 nM (active)
- Potency (SKOV3): inactive
- Potency (Tov112D): inactive

SMILES: C=C(C(=O)O[C@H]1C/C(C)=C/CC/C(CO)=C/[C@H]2OC(=O)C(=C)[C@H]12)C(O)CO (stereo partly specified)
- Potency (C33A): inactive
- Potency (CAOV3): inactive
- Potency (CASKI): inactive
- Potency (HeLa): inactive
- Potency (Hek293T): inactive
- Potency (OV90): inactive
- Potency (PA-1): inactive
- Potency (SKOV3): inactive
- Potency (Tov112D): inactive

SMILES: C=C1C(=O)O[C@@H]2C[C@@]3(C)C[C@@H](O)C[C@H](C)C3=C[C@H]12
- Potency (C33A): inactive
- Potency (CAOV3): inactive
- Potency (CASKI): inactive
- Potency (HeLa): inactive
- Potency (Hek293T): inactive
- Potency (JEG-3): inactive
- Potency (OV90): inactive
- Potency (PA-1): inactive
- Potency (SKOV3): inactive
- Potency (Tov112D): inactive

SMILES: CC#C[C@@H](CC(=O)O)c1ccc(OCc2cccc(-c3ccc(C(F)(F)F)cc3)c2)cc1
- Potency (C33A): inactive
- Potency (CAOV3): inactive
- Potency (CASKI): inactive
- Potency (Hek293T): inactive
- Potency (JEG-3): inactive
- Potency (OV90): inactive
- Potency (SKOV3): inactive
- Potency (Tov-21-G): inactive
- Potency (Tov112D): inactive

SMILES: CC(=O)O[C@@H]1[C@H](O[C@@H]2O[C@@H](CO)[C@H](O)[C@H]2O)[C@@H](O[C@@H]2O[C@@H](C)[C@H](O[C@@H]3OC[C@@H](O)[C@H](O)[C@H]3O)[C@@H](O)[C@H]2O)[C@H](OC(=O)[C@]23CCC(C)(C)C[C@H]2C2=CCC4[C@@]5(C)CC[C@H](O[C@@H]6O[C@H](C(=O)O)[C@@H](O)[C@H](O)[C@H]6O[C@@H]6O[C@H](CO)[C@H](O)[C@H](O)[C@H]6O)[C@@](C)(C=O)C5CC[C@@]4(C)[C@]2(C)C[C@H]3O)O[C@@H]1C (stereo partly specified)
- activity change, negative = cytotoxicity (C33A): -10.4% [at 6.55 µM]
- activity change, negative = cytotoxicity (CAOV3): -10.3% [at 6.55 µM]
- activity change, negative = cytotoxicity (CASKI): -9.38% [at 6.55 µM]
- activity change, negative = cytotoxicity (HeLa): 10% [at 6.55 µM]
- activity change, negative = cytotoxicity (JEG-3): 6.34% [at 6.55 µM]
- activity change, negative = cytotoxicity (SKOV3): 8.44% [at 6.55 µM]
- activity change, negative = cytotoxicity (Tov112D): -3.22% [at 6.55 µM]

SMILES: C=C1CC(=O)C2OC2(C)CC2OC(=O)C(=C)C2C(O)C1OC(=O)/C(C)=C\C (stereo unspecified)
- Potency (C33A): inactive
- Potency (CAOV3): inactive
- Potency (CASKI): inactive
- Potency (HeLa): inactive
- Potency (JEG-3): inactive
- Potency (OV90): inactive
- Potency (PA-1): inactive
- Potency (SKOV3): inactive
- Potency (Tov112D): inactive

SMILES: CCOC(=O)c1csc(Nc2ccc(Cl)cc2)n1
- Potency (C33A): inactive
- Potency (CAOV3): inactive
- Potency (CASKI): inactive
- Potency (HeLa): inactive
- Potency (JEG-3): inactive
- Potency (OV90): inactive
- Potency (PA-1): inactive
- Potency (SKOV3): inactive
- Potency (Tov-21-G): inactive
- Potency (Tov112D): inactive

SMILES: Nc1nc(Cl)nc2c1ncn2C1OC(CO)C(O)C1F (stereo unspecified)
- Potency (C33A): inactive
- Potency (CAOV3): 631 nM (active)
- Potency (CASKI): 3980 nM (active)
- Potency (HeLa): inactive
- Potency (OV90): inactive
- Potency (PA-1): 3550 nM (active)
- Potency (Tov112D): 398 nM (active)

SMILES: Fc1ccc(-c2nc(-c3c(F)cccc3F)[nH]c2-c2ccncc2)cc1
- Potency (C33A): inactive
- Potency (CAOV3): inactive
- Potency (CASKI): inactive
- Potency (Es-2): inactive
- Potency (Hek293T): inactive
- Potency (PA-1): inactive
- Potency (Tov-21-G): inactive
- Potency (Tov112D): inactive

SMILES: C/C=C(\C)C(=O)O[C@H]1C=CC(=O)O[C@H]1/C=C/[C@@H](O)[C@H](C)O
- Potency (C33A): inactive
- Potency (CAOV3): inactive
- Potency (CASKI): inactive
- Potency (HeLa): inactive
- Potency (OV90): inactive
- Potency (SKOV3): inactive
- Potency (Tov112D): inactive

SMILES: O=C(c1ccc(OC(F)F)c(C#Cc2ccccn2)c1)N1Cc2cccnc2C1
- Potency (C33A): inactive
- Potency (CAOV3): inactive
- Potency (CASKI): inactive
- Potency (Hek293T): inactive
- Potency (JEG-3): inactive
- Potency (OV90): inactive

SMILES: C=C1C(=O)O[C@@H]2/C=C(\C)CC/C=C(/C=O)[C@H](OC)[C@@H](OC(=O)C(C)C)[C@@H]12
- Potency (C33A): inactive
- Potency (CAOV3): inactive
- Potency (CASKI): inactive
- Potency (HeLa): inactive
- Potency (JEG-3): inactive
- Potency (PA-1): inactive
- Potency (SKOV3): inactive
- Potency (Tov112D): inactive

SMILES: C=CC(=O)N1CCCN(c2cc(NCCC(=O)O)nc(-c3ccccn3)n2)CC1
- Potency (C33A): inactive
- Potency (CAOV3): inactive
- Potency (CASKI): inactive
- Potency (HeLa): inactive
- Potency (Hek293T): inactive
- Potency (JEG-3): inactive
- Potency (PA-1): inactive
- Potency (Tov-21-G): inactive
- Potency (Tov112D): inactive

SMILES: O=S(=O)(c1ccccc1)N(CC(F)(F)F)c1ccc(C(O)(C(F)(F)F)C(F)(F)F)cc1
- Potency (C33A): inactive
- Potency (CAOV3): inactive
- Potency (CASKI): inactive
- Potency (HeLa): inactive
- Potency (Hek293T): inactive
- Potency (JEG-3): inactive
- Potency (OV90): inactive
- Potency (PA-1): inactive
- Potency (SKOV3): inactive
- Potency (Tov-21-G): inactive
- Potency (Tov112D): inactive

SMILES: C[C@H](CN(C)C)Oc1nc(Nc2cc3cccc(Cl)c3cn2)cnc1C#N
- Potency (C33A): inactive
- Potency (CAOV3): inactive
- Potency (CASKI): inactive
- Potency (HeLa): inactive
- Potency (JEG-3): inactive
- Potency (OV90): inactive
- Potency (PA-1): inactive
- Potency (SKOV3): 12600 nM (active)
- Potency (Tov112D): inactive

SMILES: Cc1c(C(=O)Nc2ccc(N3CCC(N4CCOCC4)CC3)c(C#N)c2)cnn1-c1ccc(Cl)cc1
- Potency (C33A): 891 nM (active)
- Potency (CAOV3): inactive
- Potency (CASKI): inactive
- Potency (HeLa): inactive
- Potency (JEG-3): 794 nM (active)
- Potency (SKOV3): inactive
- Potency (Tov-21-G): inactive
- Potency (Tov112D): inactive

SMILES: CC(=O)O[C@H]1CC(C)(C)CC2[C@]13CO[C@@]21CCC2[C@@]4(C)CC[C@H](O[C@@H]5OC[C@H](O[C@@H]6O[C@H](CO)[C@@H](O)[C@H](O)[C@H]6O[C@@H]6OC[C@@H](O)[C@H](O)[C@H]6O)[C@H](O)[C@H]5O[C@@H]5O[C@H](CO)[C@@H](O)[C@H](O)[C@H]5O)[C@@](C)(CO)C4CC[C@@]2(C)[C@]1(C)C[C@H]3O (stereo partly specified)
- activity change, negative = cytotoxicity (C33A): -17.3% [at 11.6 µM]
- activity change, negative = cytotoxicity (CAOV3): -0.697% [at 11.6 µM]
- activity change, negative = cytotoxicity (CASKI): -20.7% [at 11.6 µM]
- activity change, negative = cytotoxicity (HeLa): -3.76% [at 11.6 µM]
- activity change, negative = cytotoxicity (JEG-3): -9.1% [at 11.6 µM]
- activity change, negative = cytotoxicity (SKOV3): -11.7% [at 11.6 µM]
